# Screening data as filed in PubChem.
# KDM5B inhibitor: KDM5B demethylase inhibition. actives 2.6% (n = 220,000). Potency, µM (doses to about 57.7 µM), usual class: inhibitors. KDM5B demethylase, FDH-coupled NADH fluorescence (FDH is formaldehyde dehydrogenase). Q9UGL1; active = well fitted inhibition curve with a large enough effect; note: 0% is about no effect; nearly all actives have a fitted effect of over 70% in size
#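 Here, H3K4me3 peptide (12.5 µM in substrate mix) is demethylated by KDM5BΔAP, 200 nM final, after 10 min compound exposure. Formaldehyde product is coupled through FDH (0.25 U/mL in mix) to NADH fluorescence; 30-min ΔRFU feeds dose-response curves.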
# Numbers without * were called inactive; i = inactive. Shown is part of a subset that was picked to be rich in hits. Potency is the fitted concentration of half-maximal effect.
SMILES,KDM5B inhibitor
COc1ccc(NC(=O)Cn2c(C)cc3nc4n(c(=O)c32)CCCCC4)cc1OC,i
O=C(NCc1nnc2n1C(C(=O)O)CC2)c1cccc(Cl)c1 (centres undefined),i
CCOC(=O)CNC(=O)Nc1cc(C(=O)NCc2ccc(C)cc2)ccc1N1CCCC1,i
COc1ccc2cc(S(=O)(=O)N3CCCC3)c(=O)oc2c1,i
CN1C(=O)CCCCC1C(=O)NCC1CCN(Cc2cccc(F)c2)CC1 (centres undefined),i
O=C1NCCC[C@@H]1NC(=O)[C@@H]1CN(C(=O)c2cccc(F)c2)CCN1C(=O)C1CCNCC1,i
Cn1cnc(S(=O)(=O)N2CC(N(C3CCOCC3)S(C)(=O)=O)C2)c1,i
O=C(c1cncc(Br)c1)N1CCC2(CC1)CC(O)CCO2 (centres undefined),i
Cc1ccc(C=O)n1-c1ccncc1,i
CN1C[C@H](NCc2ccc(C(F)(F)F)cc2)CCC[C@@H](C(=O)N(C)Cc2cccnc2)CC1=O,i
COc1ccc(CNC(=O)C[C@@H]2C[C@@H](C(C)C)[C@H](CNC(=O)c3ccc(NC(C)=O)cc3)C=C2C)cc1,i
COc1ccc(NC(=O)O[C@@H]2CC[C@]3(C)C(CC[C@H]4OC(=O)C[C@H]43)[C@]2(C)CO)cc1 (some centres undefined),i
CC(C)c1noc(-c2cn(C3CCN(C(=O)c4cccc(C(F)(F)F)c4)C3)nn2)n1 (centres undefined),i
COc1ccc(Cl)cc1-c1nc(-c2nnn3c2COC(c2ccc(C)cc2)C3)no1 (centres undefined),i
Cc1cccc2cc(C(=O)N3CC[C@H](CO)[C@H](O)C3)oc12,i
COC(=O)C(C)Sc1ccccc1C(=O)O (centres undefined),i
CCCCc1nn2c(=O)cc(COC(=O)CNC(=O)c3cccc(C)c3)nc2s1,i
Cn1ncc(N2CCC(CNC(=O)c3cn4cccnc4n3)C2)cc1=O (centres undefined),28µM*
CCNC(=O)N1CCCC(Cc2nc(C3CCOCC3)no2)C1 (centres undefined),i
CNc1cc(C)nc(N2CC[C@H](N3CCOCC3)[C@H](CCC(=O)O)C2)n1,i
CCc1ncn2ccn(Cc3ccccc3F)c(=O)c12,i
O=C(Nc1ccc(F)c(Cl)c1)c1cc2n(n1)CC(c1ccc3c(c1)OCO3)OC2 (centres undefined),32µM*
CNC(=O)N1CCC(C2CCN(S(=O)(=O)c3ccc(F)cc3)C2)CC1 (centres undefined),i
Cn1cccc1C1CCCN1Cc1nnc(-c2ccccc2)o1 (centres undefined),i
Cc1cc(C(=O)N[C@H]2[C@H](O)[C@H](O)C[C@@H]2c2cccnc2)nn1C,i
SMILES,KDM5B inhibitor
COCCN1Cc2ccc(NCc3ccccc3)nc2C(C)(C(=O)N(C)CCOC)C1 (centres undefined),35µM*
COc1cccc(CN[C@@H]2CCC[C@@H](C(=O)NCc3cc(C)on3)CC(=O)N(C)C2)c1,i
Fc1ccc(-c2cnc3n[nH]c(-c4ccccc4)c3n2)cc1,32µM*
CC(C)c1ccc(C(NC(=O)c2n[nH]c(=O)c3ccccc23)C(C)C)cc1 (centres undefined),i
COC(=O)c1ccc(NC(=O)CCc2c(C)[nH]n(-c3ccc(F)cc3)c2=O)cc1,i
O=C(C1CCOCC1)N1CC(Oc2cccc(-c3nc(-c4ccccc4)no3)c2)C1,i
CCC(C(=O)NC1CCCCC1)n1c(SCc2ccc(F)cc2)nc2ccncc21 (centres undefined),i
COc1ccc(-c2nc(N3CCOCC3)cc3c2CN(CC2CC2)C3=O)cn1,35µM*
CCOC(=O)CNC(=O)c1ccccc1OCC,i
Cc1cccc(CN2CCC3(CC2)CCN(Cc2cccc(O)c2)CC3CO)n1 (centres undefined),i
COc1ccc(-c2cc(C(=O)NCc3c(C)cc(C)[nH]c3=O)c3c(c2)N(C(C)C)CCO3)cc1OC,35µM*
Cc1sc(NC(=O)CC(C)C)c(C#N)c1C,i
COc1ccc(C(=O)Nc2ccc(C(O)[C@H]3COCC(=O)N3CC(C)C)cc2)cc1 (some centres undefined),i
COc1ccc([C@H]2C[C@@H](O)[C@@H](O)[C@@H]2NCc2cnc3ccccc3c2)cc1,i
CCN(C)S(=O)(=O)c1cc2c(cc1Cl)Oc1cc(C)ccc1NC2=O,i
CC(C)NC(=O)CSc1nnc(-c2cccnc2)o1,i
CC(=O)Nc1ccc(S(=O)(=O)N2C[C@@H]3C[C@H](C2)c2ccc(-c4ccccc4C)c(=O)n2C3)cc1,25µM*
CNC(=O)[C@@H](Cc1ccccc1)N1CCC[C@H]1C(=O)NCc1cccnc1,i
CC(=O)N1c2ccc(S(=O)(=O)NCCC(=O)N(C)Cc3ccco3)cc2CC1C (centres undefined),i
CN1CCN(C(=O)c2cnc(N3CCCC3)c3ccccc23)CC1,i
COCCCNC(=O)c1c(C)noc1-c1cc(OC)c(OC)c(OC)c1,32µM*
CCOc1ccc(C2Cn3nnc(-c4nc(-c5cccc(Br)c5)no4)c3CO2)cc1 (centres undefined),i
Cc1nc(C(=O)N2CCC(c3[nH]ncc3-c3ccccc3C)CC2)cs1,i
O=c1ncn(Cc2ccccc2)c2ccc(NCCOc3ccccc3)nc12,35µM*
Cn1ccnc1CN1C(=O)CO[C@H]2CN(CCCc3ccccc3)C[C@H]21,i
O=C1NCCCCCN(C(=O)CN2CCCC2=O)[C@H]2CCC[C@@H]12,i
CNC(=O)[C@@H]1CN(C(=O)NCc2ccccc2)C[C@H]1c1nc(C)no1,i
